In the supplement of paper PMC7156485:
Where “and” joins values, the source holds several entries; their conditions need not be identical. Equal entries are not always repeated.

Columns and labels:
Conditions in all cases: concentration: 10 µM; 24 h
HCC1569 [1] = experiment: cell number relative to DMSO (% of DMSO); higher = more cells (less growth inhibition / toxicity)
Method in brief: (§1)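 Cell number or H1.0 nuclear intensity appears as percent of the plate control, based on the median of replicates. Measurements came from HCC1569 and TDF cells exposed in triplicate to compounds at 10 µM for 24 h at 37 °C, then imaged in six fields per well at ×10. Positional effects were smoothed out of HCC1569 values.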

TDF [2] = experiment: as above
Method in brief: as §1

TDF [3] = experiment: H1.0 immunofluorescence intensity relative to DMSO (% of DMSO); higher = stronger H1.0 induction, active = 120 or more
Method in brief: as §1

HCC1569 [4] = experiment: H1.0 immunofluorescence intensity relative to DMSO (% of DMSO); higher = stronger H1.0 induction, active = 140 or more
Method in brief: as §1
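Wherever H1.0 immunofluorescence intensity relative to DMSO is given: TDF is a line of transformed human dermal fibroblasts of mesenchymal origin.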
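Wherever cell number relative to DMSO is given: TDF denotes transformed human dermal fibroblasts of mesenchymal origin.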

Structure (SMILES) | cell number (HCC1569 [1]) | cell number (TDF [2]) | H1.0 immunofluorescence intensity (TDF [3]) | H1.0 immunofluorescence intensity (HCC1569 [4])
C[N+](C)(C)C(Cc1c[nH]c(=S)[nH]1)C(=O)[O-] (configuration not stated) [Ergothioneine] | 100 | 103 | 101 (inactive) | 99.9 (inactive)
CC1OC(OC2C(Oc3cc(O)c4c(c3)OC(c3ccc(O)cc3)CC4=O)OC(CO)C(O)C2O)C(O)C(O)C1O (configuration not stated) [Naringin] | 103 | 99 | 96.2 (inactive) | 86.1 (inactive)
CC(C)(CCCCCCCCCCC(C)(C)CC(=O)O)CC(=O)O [3,3,14,14-tetramethylhexadecanedioic acid] | 102 | 97.7 | 96.6 (inactive) | 93.7 (inactive)
CCC(CO)Nc1nc(NCc2ccccc2)c2ncn(C(C)C)c2n1 (configuration not stated) [Roscovitine] | 93.4 | 99 | 93.9 (inactive) | 103 (inactive)
Cn1cc(C2=C(c3ccc(Cl)cc3Cl)C(=O)NC2=O)c2ccccc21 | 86.2 and 92.3 | 100 and 111 | 104 (inactive) and 105 (inactive) | 158 (active) and 136 (inactive)
CCOC(OCC)P(=O)(O)CCCNCc1ccc(Cl)c(Cl)c1 | 108 | 95.6 | 98.3 (inactive) | 102 (inactive)
CCCCc1oc2ccccc2c1C(=O)c1cc(I)c(OCCN(CC)CC)c(I)c1.Cl [Amiodarone hydrochloride] | 98.5 | 92 | 98.9 (inactive) | 101 (inactive)
NC1CCN(O)C1=O (racemic) | 101 | 104 | 84.3 (inactive) | 82.9 (inactive)
